Test results as given in PubChem BioAssay.
Where “and” joins values, the source holds several entries; their conditions need not be identical. Identical values can stand only once. A structure can be active in one record and inactive in another. Calls of active or inactive are those of the source. Unless noted, no rule for the calls is given here.

Assays:
[1] = compounds altering circadian rhythm period length – cell-based, LOPAC library, luminescence reporter (AID 2774); settings: circadian reporter cells, at 7 µM, actives lie on both sides;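 also: values are relative to mean of DMSO wells on each plate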
[2] = tested on: Hepatitis C virus NS3 helicase; test: blockers of NS3h binding to ssDNA – biochemical, fluorescence polarization, LOPAC1280 library, primary screen (AID 687035; in the data active = inhibition above about 37%); settings: Purified HCV NS3 helicase, Cy5-dT15 ssDNA binding fluorescence polarization; stronger effect = higher value; concentration not given here
[3] = compounds altering Cy5-DNA-NS3h complex signal – biochemical, LOPAC1280, artefact control for HCV NS3 helicase inhibitor project (AID 687037); settings: Cy5-DNA-NS3h complex fluorescence interference counterscreen
[4] = tested on: Aerobactin synthetase IucA (Klebsiella pneumoniae); test: inhibition of K. pneumoniae IucA enzyme – biochemical, Tocris library, absorbance (AID 1345561); settings: purified IucA enzyme assay, absorbance (OD) read-out; stronger effect = lower value;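 tested at 8 µM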;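 also: 100% = enzyme without compound and 0% = no enzyme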
[5] = viability loss with induced miR-34 in A549 – imaging, A549 dox-inducible miR-34, nuclei and caspase counts, primary screen (AID 1347080;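 active = compounds whose cell count with miR-34 switched on is under 0.7 times the count with it off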); settings: A549 miR-34 inducible, Hoechst nuclei count, 48 h
[6] = chitosan synthesis blockers in C. neoformans – flow cytometry, Cibacron Brilliant Red staining (AID 1347148); settings: Cryptococcus neoformans chitosan, stronger effect = lower value; at 10 µM unless noted;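 also: compound exposure lasted three days at 37 degrees C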
[7] = blockers of cellular phospholipid synthesis – cell-based, LOPAC library, screen 4, primary screen (AID 1347384); settings: animal cells, phospholipid biosynthesis inhibition screen; at 10 µM
[8] = galactose survival enhancers in mitochondrial complex I cybrids – cell-based, galactose medium, ATP luminescence, primary screen (AID 1645843;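 active = z-score of at least 1.8 in each of two replicates, scored against plate mean and spread of sample wells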;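 also: positive z means more ATP and so rescue of galactose-driven cybrid death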); settings: complex I mutant cybrid cells, 72 h, stronger effect = higher value
[9] = compounds altering viability of human ES cells (AID 493140); settings: human embryonic stem cell survival screen; stronger effect = higher value;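 also: cells exposed to compounds for four days before counting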
[10] = compounds altering HSF1 focus formation in cells – imaging, Selleck Cancer Library (AID 1347162; in the data active = plate-normalised HSF1 focus index below about 0.46); settings: human cells, HSF1 nuclear foci imaging, at 10 µM; SSMD: measured here: HSF1 foci SSMD mean; cell count: measured here: cell number; plate-normalised HSF1 focus index: stronger effect = lower value
[11] = MELAS cybrid and Rieske KO viability enhancers – cell-based, MELAS cybrids, Rieske KO mouse fibroblasts, CellTiter-Glo, primary screen (AID 1508586;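 active = mean z-score across replicates of 1.96 or higher in either the MELAS or the Rieske mutant cell line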;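 also: z relative to plate mean and SD of compound and empty wells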); settings: low glucose
[12] = drug combination growth inhibition, ovarian cancer – cell-based, oncology-focused library, rucaparib conditional, profiling panel (AID 1508598;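 active = normalized viability below 100% at a tested concentration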); settings: patient-derived ovarian cancer cells, CellTiter-Glo viability, 144 h, stronger effect = lower value
[13] = stronger effect = lower value, cell number ratio, induced over uninduced
[14] = measured here: relative caspase fold change +Dox/-Dox
[15] = measured here: total cells with miR-34 induction, stronger effect = lower value
[16] = measured here: total cells without miR-34 induction
[17] = MELAS cybrid survival, CellTiter-Glo 48 h, stronger effect = higher value
[18] = Rieske KO mouse fibroblast survival, CellTiter-Glo 72 h

COCc1nc2c([nH]1)c(=O)n(C)c(=O)n2CC(C)C
period change [1]: -0.19 h (inactive) | inhibition [2]: -4% (inactive) | fluorescence ratio (interference) [3]: 0.9 (inactive) | remaining activity [4]: 101% (inactive) | fold change [5, 13]: 1.1 (inactive) and 0.916 (inactive) and 0.973 (inactive) | fold change [5, 14]: 1 and 1.13 and 0.871 | cell count [5, 15]: 11000 and 5700 and 9180 | cell count [5, 16]: 10000 and 6220 and 9430 | fold fluorescence [6]: 4.02 [at 187.8 µM] (inactive) | outcome [7]: inactive | z-score [8]: 0.515 (inactive) and -0.165 (inactive)

CCCCCCCC/C=C\CCCCCCCC(=O)NCCc1ccc(O)c(O)c1
period change [1]: 0.16 h (inactive) | survival [9]: 98 (inactive) | inhibition [2]: -3% (inactive) | fluorescence ratio (interference) [3]: 1 (inactive) | remaining activity [4]: 113% (inactive) | fold change [5, 13]: 0.822 (inactive) and 1.01 (inactive) and 1 (inactive) | fold change [5, 14]: 1.55 and 1.58 and 0.782 | cell count [5, 15]: 4510 and 5800 and 5520 | cell count [5, 16]: 5490 and 5740 and 5510 | outcome [7]: inactive | z-score [8]: -1.38 (inactive) and -0.82 (inactive)

O=S(=O)(c1cccc2c(Cl)cccc12)N1CCCNCC1
period change [1]: 0.09 h (inactive) | survival [9]: 62 (inactive) | inhibition [2]: -2% (inactive) | fluorescence ratio (interference) [3]: 1 (inactive) | remaining activity [4]: 97.3% (inactive) | fold change [5, 13]: 1.19 (inactive) and 0.923 (inactive) and 0.938 (inactive) | fold change [5, 14]: 1.59 and 1.07 and 1 | cell count [5, 15]: 6430 and 3010 and 7700 | cell count [5, 16]: 5390 and 3260 and 8210 | fold fluorescence [6]: 11.9 [at 153.9 µM] (inactive) | outcome [7]: inactive | z-score [8]: -0.995 (inactive) and -0.78 (inactive)

O=C(NCCCCCCNC(=O)ON=C1CCCCC1)ON=C1CCCCC1
remaining activity [4]: 126% (inactive) | fold change [5, 13]: 0.722 (inactive) and 0.829 (inactive) | fold change [5, 14]: 1.07 and 1.04 | cell count [5, 15]: 3570 and 6850 | cell count [5, 16]: 4940 and 8260 | fold fluorescence [6]: 7.89 [at 126.7 µM] (inactive) | z-score [8]: -0.255 (inactive)

O=C(OCCN1CCOCC1)C1(c2ccccc2)CCCCC1
period change [1]: -0.085 h (inactive) | inhibition [2]: -2% (inactive) | fluorescence ratio (interference) [3]: 1 (inactive) | remaining activity [4]: 124% (inactive) | fold change [5, 13]: 1.05 (inactive) and 1.02 (inactive) | fold change [5, 14]: 1.06 and 0.742 | cell count [5, 15]: 10700 and 8020 | cell count [5, 16]: 10200 and 7840 | outcome [7]: inactive | z-score [8]: -0.08 (inactive) and -0.97 (inactive)

CC(C)(C)c1ccc(S(=O)(=O)/C=C/C#N)cc1
period change [1]: -0.05 h (inactive) | inhibition [2]: -4% (inactive) | fluorescence ratio (interference) [3]: 0.9 (inactive) | remaining activity [4]: 114% (inactive) | fold change [5, 13]: 0.996 (inactive) and 0.965 (inactive) | fold change [5, 14]: 0.975 and 1.39 | cell count [5, 15]: 4040 and 1980 | cell count [5, 16]: 4060 and 2060 | SSMD [10]: -5.26 | cell count [10]: 6870 | plate-normalised HSF1 focus index [10]: 0.733 (inactive) | outcome [7]: inactive | z-score [8]: -1.5 (inactive) and -1.04 (inactive)

CN(C)c1ccc(/C=C2\C(=O)Nc3ccccc32)cc1
period change [1]: -0.18 h (inactive) | survival [9]: 85.4 (inactive) | inhibition [2]: -2% (inactive) | fluorescence ratio (interference) [3]: 0.9 (inactive) | remaining activity [4]: 109% (inactive) | fold change [5, 13]: 1.15 (inactive) and 1.05 (inactive) and 0.834 (inactive) | fold change [5, 14]: 1.24 and 1.39 and 0.903 | cell count [5, 15]: 7000 and 1360 and 6590 | cell count [5, 16]: 6070 and 1300 and 7900 | fold fluorescence [6]: 5.59 [at 189.2 µM] (inactive) | outcome [7]: inactive | z-score [8]: 3.25 (active) and 0.195 (inactive)

COc1ccccc1N1CCN(CCN2C(=O)CC3(CCCC3)CC2=O)CC1
period change [1]: -0.035 h (inactive) | inhibition [2]: -5% (inactive) | fluorescence ratio (interference) [3]: 1 (inactive) | remaining activity [4]: 96.2% (inactive) | fold change [5, 13]: 1.01 (inactive) and 0.904 (inactive) and 0.921 (inactive) | fold change [5, 14]: 1.78 and 0.65 and 0.553 | cell count [5, 15]: 10300 and 7050 and 8240 | cell count [5, 16]: 10200 and 7800 and 8940 | outcome [7]: inactive | z-score [11, 17]: -0.152 (inactive) | z-score [11, 18]: -0.237 | z-score [8]: -0.235 (inactive) and -0.615 (inactive)

S=C(S)OC1CC2CC1C1CCCC21 (configuration not stated)
period change [1]: -0.18 h (inactive) | inhibition [2]: -2% (inactive) | fluorescence ratio (interference) [3]: 1 (inactive) | remaining activity [4]: 120% (inactive) | fold change [5, 13]: 0.999 (inactive) and 0.847 (inactive) and 0.975 (inactive) | fold change [5, 14]: 0.874 and 0.927 and 0.9 | cell count [5, 15]: 10600 and 4560 and 8830 | cell count [5, 16]: 10600 and 5380 and 9060 | fold fluorescence [6]: 5.66 [at 187.6 µM] (inactive) | outcome [7]: inactive | z-score [8]: -0.025 (inactive) and -0.095 (inactive)

CC(NC(=O)c1ccccc1N=Cc1c(O)ccc2ccccc12)c1ccccc1 (configuration not stated)
remaining activity [4]: 102% (inactive) | fold change [5, 13]: 0.954 (inactive) and 0.917 (inactive) | fold change [5, 14]: 0.477 and 1.5 | cell count [5, 15]: 7190 and 7160 | cell count [5, 16]: 7540 and 7810 | SSMD [10]: 1.72 | cell count [10]: 7320 | plate-normalised HSF1 focus index [10]: 1.11 (inactive) | z-score [11, 17]: -0.168 (inactive) | z-score [11, 18]: -0.189 | viability ([12]; at 0.000305 µM, OCI-C5x cells, with rucaparib 10 µM, 100% = cells with rucaparib alone): 111% (inactive) | viability ([12]; at 0.000305 µM, OCI-C5x cells, without rucaparib): 99.9% (active) | viability ([12]; at 0.000305 µM, OCI-P5x cells, with rucaparib 20 µM, 100% = cells with rucaparib alone): 102% (inactive) | viability ([12]; at 0.000305 µM, OCI-P5x cells, without rucaparib): 90.3% (active) | viability ([12]; at 0.00122 µM, OCI-C5x cells, with rucaparib 10 µM, 100% = cells with rucaparib alone): 122% (inactive) | viability ([12]; at 0.00122 µM, OCI-C5x cells, without rucaparib): 121% (inactive) | viability ([12]; at 0.00122 µM, OCI-P5x cells, with rucaparib 20 µM, 100% = cells with rucaparib alone): 103% (inactive) | viability ([12]; at 0.00122 µM, OCI-P5x cells, without rucaparib): 95.7% (active) | viability ([12]; at 0.00488 µM, OCI-C5x cells, with rucaparib 10 µM, 100% = cells with rucaparib alone): 119% (inactive) | viability ([12]; at 0.00488 µM, OCI-C5x cells, without rucaparib): 126% (inactive) | viability ([12]; at 0.00488 µM, OCI-P5x cells, with rucaparib 20 µM, 100% = cells with rucaparib alone): 106% (inactive) | viability ([12]; at 0.00488 µM, OCI-P5x cells, without rucaparib): 96.5% (active) | viability ([12]; at 0.0195 µM, OCI-C5x cells, with rucaparib 10 µM, 100% = cells with rucaparib alone): 121% (inactive) | viability ([12]; at 0.0195 µM, OCI-C5x cells, without rucaparib): 119% (inactive) | viability ([12]; at 0.0195 µM, OCI-P5x cells, with rucaparib 20 µM, 100% = cells with rucaparib alone): 114% (inactive) | viability ([12]; at 0.0195 µM, OCI-P5x cells, without rucaparib): 100% (active) | viability ([12]; at 0.0781 µM, OCI-C5x cells, with rucaparib 10 µM, 100% = cells with rucaparib alone): 112% (inactive) | viability ([12]; at 0.0781 µM, OCI-C5x cells, without rucaparib): 119% (inactive) | viability ([12]; at 0.0781 µM, OCI-P5x cells, with rucaparib 20 µM, 100% = cells with rucaparib alone): 108% (inactive) | viability ([12]; at 0.0781 µM, OCI-P5x cells, without rucaparib): 102% (inactive) | viability ([12]; at 0.313 µM, OCI-C5x cells, with rucaparib 10 µM, 100% = cells with rucaparib alone): 116% (inactive) | viability ([12]; at 0.313 µM, OCI-C5x cells, without rucaparib): 118% (inactive) | viability ([12]; at 0.313 µM, OCI-P5x cells, with rucaparib 20 µM, 100% = cells with rucaparib alone): 108% (inactive) | viability ([12]; at 0.313 µM, OCI-P5x cells, without rucaparib): 104% (inactive) | viability ([12]; at 1.25 µM, OCI-C5x cells, with rucaparib 10 µM, 100% = cells with rucaparib alone): 116% (inactive) | viability ([12]; at 1.25 µM, OCI-C5x cells, without rucaparib): 126% (inactive) | viability ([12]; at 1.25 µM, OCI-P5x cells, with rucaparib 20 µM, 100% = cells with rucaparib alone): 115% (inactive) | viability ([12]; at 1.25 µM, OCI-P5x cells, without rucaparib): 109% (inactive) | viability ([12]; at 5 µM, OCI-C5x cells, with rucaparib 10 µM, 100% = cells with rucaparib alone): 105% (inactive) | viability ([12]; at 5 µM, OCI-C5x cells, without rucaparib): 143% (inactive) | viability ([12]; at 5 µM, OCI-P5x cells, with rucaparib 20 µM, 100% = cells with rucaparib alone): 112% (inactive) | viability ([12]; at 5 µM, OCI-P5x cells, without rucaparib): 108% (inactive) | z-score [8]: 0.205 (inactive)
